Source: PubChem BioAssay (The Scripps Research Institute Molecular Screening Center)
TEAD-YAP block: TEAD-YAP interaction inhibition | HEK-TIYL cells, TEAD-Gal4/YAP UAS-luciferase luminescence | inhibition, % at 9.12 µM | 640,000 tested, 1.4% active | AID 1259422; in the data active = inhibition above about 32%;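 also: 0% = median of test compound wells and 100% = reference inhibitor wells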
FBW7 activator: human FBW7 E3 ligase activation, primary screen; Q969H0; AlphaScreen FBW7–phospho-cyclin E peptide binding, activator screen; normalized activity (activation), % at 26.1 µM; 650,000 tested, 0.13% active; AID 1259310; in the data active = normalized activity above about 1.9%;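 also: purified mutant Fbw7 with reduced substrate affinity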
GPR151 activ: activators of human GPR151; PathHunter beta-arrestin GPR151 cells, luminescence; activation, % at 11.2 µM; Q8TDV0; 650,000 tested, 1% active; AID 1508602; in the data active = activation above about 4.9%;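 also: 0% = median of compound wells and 100% = cells with positive control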
Target sequence (Q8TDV0 whole entry, looked up): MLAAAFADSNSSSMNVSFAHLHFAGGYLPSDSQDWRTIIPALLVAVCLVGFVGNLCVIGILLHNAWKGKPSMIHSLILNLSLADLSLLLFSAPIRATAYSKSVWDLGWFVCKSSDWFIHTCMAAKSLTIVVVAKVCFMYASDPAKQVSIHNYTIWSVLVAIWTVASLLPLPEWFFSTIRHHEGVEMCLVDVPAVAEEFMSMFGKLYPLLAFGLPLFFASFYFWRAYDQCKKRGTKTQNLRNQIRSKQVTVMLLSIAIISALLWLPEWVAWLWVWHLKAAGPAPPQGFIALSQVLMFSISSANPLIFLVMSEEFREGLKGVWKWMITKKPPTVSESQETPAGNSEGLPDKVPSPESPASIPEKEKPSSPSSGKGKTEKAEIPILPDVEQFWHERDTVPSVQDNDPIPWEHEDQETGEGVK
MITF inh: blocks human microphthalmia-associated transcription factor | 650,000 tested, 0.91% active | inhibition, % at 2.6 µM | AlphaScreen MITF homodimerization, bead proximity signal | O75030; in the data active = inhibition above about 50%;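 also: 0% = vehicle wells with protein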
MITF inh conf: human MITF inhibition, confirmation; shares compounds with MITF inh; inhibition, % at 2.6 µM; AID 1259372; 4,700 tested, 16% active; AlphaScreen MITF homodimerization, biotin/His-MITF beads;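 active = inhibition above a cutoff derived from the DMSO control wells, cut at about 28% in these data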;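 also: 0% = MITF dimer wells with DMSO only; inhibitors lower the bead chemiluminescence by keeping MITF from dimerizing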
AlphaScreen DR: counter-screen: compounds optically interfering with AlphaScreen; shares compounds with MITF inh; IC50, µM; AlphaScreen optical interference counterscreen, cell-free; 480 tested, 6% active; call rule not given here
AlphaScreen intf2: optically interferes with AlphaScreen signal; shares compounds with MITF inh; LysRS AlphaScreen counterscreen, signal interference, triplicate; inhibition, % at 2.6 µM; 4,700 tested, 7.6% active; AID 1259376;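 active = inhibition above a cutoff derived from the DMSO control wells, cut at about 30% in these data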
Active calls of the source: *; x = no result given. Hits are enriched below; roughly 3.4% of the tested compounds scored in any of these assays.

SMILES	TEAD-YAP block	FBW7 activator	GPR151 activ	MITF inh	MITF inh conf	AlphaScreen intf2	others
COC(=O)c1cc(C(=O)OC)cc(N2C(=O)CSC2c2ccccc2C(F)(F)F)c1 (configuration not stated)	-3	0	2	11	x	x
Cc1cc(Cl)c(OCCOCCN2CCN(C)CC2)c(Br)c1	1	0	0	77*	16	17
Cc1nn2c(=O)c3ccc(C(=O)NCc4ccc(F)cc4)cc3nc2s1	8	0	0	9	x	x
CCCN1CCC(N2CCN(S(=O)(=O)c3ccc(F)cc3)CC2)CC1	12	0	1	54*	9	11
COc1ccc(Cl)cc1/C=N/NC(=O)c1ccc(C)nc1	-2	0	1	-3	x	x
C/C=C/c1ccc(OCCN(C)C)c(OC)c1	2	0	0	73*	6	9
COc1ccc(/C=C2\C(=O)NC(=O)N(c3ccccc3OC)C2=O)c(OC)c1	-6	0	-1	-14	x	x
CCOC(=O)c1c(NC(=O)Nc2ccccc2)sc(-c2ccccc2)c1-c1ccccc1	-16	0	-1	-3	x	x
Clc1ccc(-n2ncc3c(N4CCN(c5ccc(Cl)c(Cl)c5)CC4)ncnc32)cc1	9	0	0	10	x	x
COc1ccc(CN2CCN(Cc3cc(OC)c(OC)cc3OC)CC2)c(OC)c1	5	0	0	73*	13	22
O=[N+]([O-])c1ccc(C(O)Cn2cccn2)cc1 (configuration not stated)	-7	0	-1	-3	x	x
Cc1c(-c2ccccc2)c(=O)oc2ccc(O)cc12	-3	0	-1	80*	10	10
N#Cc1ccc(COC(=O)c2ccc(S(N)(=O)=O)cc2)cc1	2	0	-1	-1	x	x
O=[N+]([O-])c1ccccc1S(=O)(=O)N1CCN(Cc2ccccc2C(F)(F)F)CC1	6	0	-1	61*	8	12
CCC(=O)Nc1nc(-c2ccc3c(c2)CCN3C(=O)CC(C)(C)C)cs1	-50	0	1	11	x	x
O=[N+]([O-])c1cccc(OCCCN2CCN(Cc3ccccc3)CC2)c1	2	0	-2	76*	3	0
COc1ccc(-n2nc(C(=O)NCc3ccc(F)cc3)c3ccccc3c2=O)cc1	5	0	2	13	x	x
CCc1ccc(-n2c(C)nc3cc(C(=O)N4CCOCC4)ccc32)cc1	3	0	2	5	x	x
CCOc1ccc(CN2CCN(Cc3ccc(OC)c(OCc4ccccc4)c3)CC2)cc1	16	0	1	69*	-10	5
CCc1ccccc1NC(=O)CSc1nc2nc(C)c(Cc3ccc(F)cc3Cl)c(C)n2n1	8	0	0	-13	x	x
Oc1ccccc1-c1nc2c3c(-c4ccccc4)c(-c4ccccc4)n(Cc4ccco4)c3ncn2n1	5	0	1	4	x	x
COc1ccc(OCC(O)CN2CCCC2)cc1 (configuration not stated)	-5	0	1	55*	6	7
O=C(Nc1ccccc1)/C(=C\c1ccc([N+](=O)[O-])o1)NC(=O)c1ccc(Br)cc1	-2	0	2	27	x	x
CC1Cn2c(nnc2-c2cccc(O)c2)S1 (configuration not stated)	-2	0	0	6	x	x
N#C/C(=C\Nc1ccccn1)c1nc(-c2cc3c(ccc4ccccc43)oc2=O)cs1	15	0	2	3	x	x
SMILES	TEAD-YAP block	FBW7 activator	GPR151 activ	MITF inh	MITF inh conf	AlphaScreen intf2	others
CCC1CCCCN1c1ncnc(N)c1[N+](=O)[O-] (configuration not stated)	30	0	2	14	x	x
COc1ccc(S(=O)(=O)N(Cc2cc3ccc(C)cc3[nH]c2=O)CC2CCCO2)cc1 (configuration not stated)	12	0	-1	69*	10	17
Cc1nnc2ccc(-c3cccc(NC(=O)c4cc(Br)ccc4Cl)c3)nn12	19	0	1	0	x	x
CCN(CCN(C)C)Cc1ccc(F)cc1F	1	0	0	60*	-6	-2
O=c1ccn(C2OC(COc3ccc([N+](=O)[O-])cc3)C(O)C2O)c(=O)[nH]1 (configuration not stated)	1	0	0	7	x	x
Cc1cccc(NC(=S)NNC(=O)CC(C)O)c1C (configuration not stated)	9	0	-2	57*	-7	-9
Cc1ccc(CSc2nnc(-c3ccncc3)n2CCCN(C)C)cc1	8	0	0	72*	7	5
NNC(=O)C1CCCN(Cc2cccc(Oc3ccccc3)c2)C1 (configuration not stated)	7	0	0	54*	-5	-5
CCn1cc(C(=O)N2CCN(c3ccccc3OC)CC2)c(=O)c2ccc(C)nc21	-1	0	0	1	x	x
COc1cccc(CN2CCN(Cc3ccc(OC)c4ccccc34)CC2)c1OC	-3	0	2	70*	7	13
COc1ccc(CNC(=O)N2CCC(Cn3cnc4ccccc43)CC2)cc1	5	0	0	58*	8	17
Clc1ccccc1N1CCN(Cc2ccc(Br)o2)CC1	3	1	0	40	x	x
CCC(=O)Nc1cnc(NC(=O)c2ccc(Cl)cc2)cc1C	-13	0	0	8	x	x
COc1cc(/C=N/NC(=O)c2cncc(Br)c2)cc(Br)c1O	-4	0	-1	7	x	x
O=C(NCc1ccccn1)c1ccc2c(=O)n(C3CCCC3)c(=S)[nH]c2c1	8	0	1	7	x	x
O=[N+]([O-])c1ccc(CN2CCN(c3ccc(Cl)cc3)CC2)o1	7	1	4	59*	16	12
COC(=O)Cn1nnc2c(cnn2-c2ccccc2)c1=O	-39	1	-3	10	x	x
COc1ccc(S(=O)(=O)N2CCn3cccc3C2c2ccccc2F)cc1C (configuration not stated)	3	0	0	58*	3	-1
O=C(NCCc1ccccc1)c1ccc(CNC(=O)c2ccc(Br)cc2)cc1	-3	0	-2	-6	x	x
CCN(CCN(C)C)Cc1ccc(F)cc1	-4	0	0	60*	28*	-3	AlphaScreen DR=>6.5
COc1ccc(NC(=O)CN(C)CC(=O)Nc2cccc(C(C)=O)c2)cc1	1	0	1	58*	-1	5
Cc1cc(OCCOCCN2CCN(C)CC2)cc(C)c1Cl	3	0	-2	62*	14	15
C#CCOC(=O)CCCC(=O)O	7	0	2	-1	x	x
CSc1nc(NN)c2c3c(sc2n1)CN(C)CC3	-4	0	0	74*	7	15
COc1ccccc1C(=O)Nc1cc(C(F)(F)F)ccc1Br	-3	0	1	-3	x	x
O=C(Nc1nc(-c2ccccc2)c(C(=O)c2ccccc2)s1)c1cc(Cl)ccc1[N+](=O)[O-]	1	0	1	0	x	x
O=C(NNC(=O)c1ccccc1Br)c1ccc(Cl)cc1	-14	0	1	-5	x	x
